Screening data as filed in PubChem.
Pf growth 48h = inhibits P. falciparum growth in the first generation, 48 h; P. falciparum luciferase growth in erythrocytes, 48 h; Potency, µM (top dose mostly 28.7 µM), most hits filed as inhibitors; 310,000 compounds, 5.9% hits; AID 504832
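Erythrocytes infected with P. falciparum carrying an integrated firefly luciferase reporter (2% hematocrit, 0.1% parasitemia final) were exposed to compounds in RPMI 1640 with 0.5% Albumax at 37 C, 5% CO2. Growth inhibition was scored as reduced luminescence.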
Pf growth 96h = inhibits malaria parasite growth, 96 h | AID 504834 | P. falciparum luciferase reporter growth, 96 h | 320,000 compounds, 6.9% hits | Potency, µM (series often up to 28.7 µM), hits mostly inhibitors
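Erythrocytes infected with luciferase-expressing P. falciparum were dispensed at 2% hematocrit and 0.05% parasitemia (final), then incubated with compounds 96 hours at 37 C in 5% CO2. Luminescence after detection reagent addition reported growth.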
HCV inhibitor = HCV inhibition. Huh7.5.1 HCVcc-Cre infection, luciferase reporter, 44 h. Potency, µM (doses to about 41.8 µM), hits mostly inhibitors. 340,000 compounds, 3.4% hits
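Luciferase read-out (15 sec integration) after a 15 min room-temperature substrate step quantifies HCVcc-Cre infection. Cells, 1,000 per well, had compound added 4 h post-plating, then virus at ~0.5 moi, and were cultured 44 h.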
HCMV antiviral = inhibitors of human cytomegalovirus. HFF cells, HCMV-luciferase reporter, 72 h; hits give low values. activity change, negative = inhibition, % at 57.5 µM. 410,000 compounds, 4.5% hits. AID 1259415; in the data active means activity change below about -60%; inconclusive means no clear call, values can overlap the other calls; inactive means above about -39%
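Screen run at 2 compound doses on HFFs infected with reporter HCMV, MOI 1 PFU/cell. Luciferase activity from cell lysates at 72 h post infection gave inhibition relative to buffer-only and Salinomycin wells.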
Cycloheximide cs = counter-screen for Shiga toxin inhibitors: cycloheximide protein synthesis inhibition; max response, %; cell reporter, cycloheximide protein synthesis inhibition counterscreen; 300,000 compounds, 12% hits; in the data active means max response mostly above about 13%, no sharp cut-off; inactive means mostly below about 14%; further: read at 38.3 µM for the half of the compounds with a filed dose
Shiga toxin inh = blocks Shiga toxin action in Vero cells; Vero cells, Shiga toxin protein synthesis inhibition reporter; inhibition, % at 38.7 µM; 290,000 compounds, 9.2% hits; in the data active means inhibition mostly above about 28%, no sharp cut-off; inactive means mostly below about 43%
Each line names hits and unclear results; the compound was inactive in the other large screens. The list is not random: actives were taken first. Their share in the collection is about 21%. Unless noted, the call rests on the fitted dose curve; in most records, active means well fitted inhibition curve with a large enough effect; inconclusive means small, poorly fitted or top-dose-only effect, or another doubt; inactive means no such curve, though single readings can be large or run the other way.

CC(/C=N/NC(=O)CSc1nnc(SCc2ccccc2)s1)=C\c1ccco1	Pf growth 96h inconclusive, Cycloheximide cs 14
Cc1ccc(NC(=O)c2sc3ncnc(N4CCN(c5ccccn5)CC4)c3c2C)c(C)c1	Pf growth 48h inconclusive, Pf growth 96h inconclusive, HCV inhibitor inconclusive, HCMV antiviral inconclusive
CC1CN(C(=O)CCC(=O)NCCc2ccccc2)c2ccccc2O1 (stereo unspecified)	Pf growth 96h inconclusive, Cycloheximide cs 25, Shiga toxin inh 35
COC(=O)c1ccccc1NC(=O)c1ccc2c(c1)OCCO2	Pf growth 96h inconclusive, HCV inhibitor 10µM
O=C(NCc1ccccc1)c1cccc(COc2ccc3c(c2)CCC3)c1	Cycloheximide cs 104, Shiga toxin inh 120
COc1cc(/C=N/NC(=O)c2ccoc2C)cc(OC)c1O	Pf growth 96h 2.6µM, Cycloheximide cs 47, Shiga toxin inh 83
O=S(=O)(Nc1nc(-c2ccccc2)cs1)c1cc(Cl)ccc1Cl	none
CC(C)(C)NCC(O)COc1ccccc1C(C)(C)C (stereo unspecified)	Pf growth 48h 4.65µM, Pf growth 96h inconclusive, HCV inhibitor inconclusive
O=C1CN(C(=O)c2ccc(Br)o2)C(c2ccccc2)c2cc(Br)ccc2N1 (stereo unspecified)	Pf growth 96h 5.9µM, HCV inhibitor inconclusive (no result: Pf growth 48h)
COc1cc(O)c(C(=O)/C=C/c2ccccc2)c(OC)c1	Pf growth 48h inconclusive, Pf growth 96h inconclusive, HCV inhibitor inconclusive, Cycloheximide cs 34, Shiga toxin inh 70
N#CC1=C2N=C(N)c3ccccc3N2C2=C(C(=O)CCC2)C1c1ccc(F)cc1 (stereo unspecified)	Pf growth 48h inconclusive, Pf growth 96h inconclusive, HCV inhibitor 13µM
CC1=CN2C(=NC(=O)CC2(C)C(=O)N(CC(=O)NC2CCCC2)Cc2ccc(Cl)cc2)C=C1 (stereo unspecified)	none
CC(=O)OCC(=O)[C@@]1(O)CCC2C3C[C@H](C)C4=CC(=O)C=CC4(C)C3C(O)CC21C (stereo partly specified)	none (no result: HCV inhibitor, HCMV antiviral)
CCC(C)C(=O)Nc1nccs1 (stereo unspecified)	Cycloheximide cs 16
COc1ccc(NC(=O)c2sc3nc(N4CCOCC4)c4c(c3c2N)CC(C)(C)OC4)c(OC)c1	Pf growth 48h inconclusive, Pf growth 96h 1.7µM
COc1ccc(C(=O)N2CC(=O)Nc3ccc(C)cc3C2c2ccccc2)cc1OC (stereo unspecified)	none (no result: Pf growth 48h, Pf growth 96h, HCV inhibitor, Cycloheximide cs, Shiga toxin inh)
Cn1c(=O)c2c(SCC(N)=O)nc(CC(C)(C)C)nc2n(C)c1=O	HCV inhibitor inconclusive
CCCCCNC(=O)c1ccc2c(=O)n(CC3CCCO3)c(=S)[nH]c2c1 (stereo unspecified)	Pf growth 48h inconclusive, HCV inhibitor inconclusive
CCn1c(SCC(=O)c2ccccc2)nnc1-c1cccs1	Cycloheximide cs 66, Shiga toxin inh 77
O=C(OCc1nnc(-c2ccccc2)o1)c1cn(-c2ccccc2)nc1-c1ccccc1	Pf growth 48h inconclusive, HCV inhibitor 11.2µM
CCC(NC(=O)c1ccccc1NC(=O)c1ccc(OC)cc1)C(=O)N1CCCC1 (stereo unspecified)	HCMV antiviral inconclusive, Cycloheximide cs 46.0, Shiga toxin inh 33.6
O=c1c(Cc2c(F)cccc2Cl)c(O)ccn1CCCn1ccnc1	none
CCc1ccc(-c2cc(C)no2)cc1S(=O)(=O)Nc1cccc(CN2CCCC2)c1	Pf growth 48h 9.28µM
CCOC(=O)c1c(N)sc2c1CCC1C(=O)N(C3CCCCC3)C(=O)C21 (stereo unspecified)	Pf growth 48h 13µM, Pf growth 96h 15µM, HCV inhibitor inconclusive, Cycloheximide cs 32
CCOC(=O)N1CCC(NC(=O)c2ccc3c(c2)N(Cc2ccccc2)CCS3)CC1	Pf growth 96h inconclusive (no result: Pf growth 48h)
CC(=O)c1ccc(N2Cc3ccccc3/C2=N\C(=O)Nc2ccccc2)cc1	Cycloheximide cs 28
CCC1CN(C(=O)N2CCC(C(=O)N3CCN(c4ccccc4F)CC3)CC2)c2ccccc2O1 (stereo unspecified)	none (no result: Pf growth 48h, Pf growth 96h, HCV inhibitor, Cycloheximide cs, Shiga toxin inh)
CCOC(=O)C1(C)CCN1C(=O)c1ccc(C(=O)OC)cc1 (stereo unspecified)	none (no result: Pf growth 48h, Pf growth 96h, HCV inhibitor, Cycloheximide cs, Shiga toxin inh)
CCC1(c2ccccc2)NC(=S)N(c2ccc(C)c(C)c2)N1 (stereo unspecified)	Cycloheximide cs 39.7, Shiga toxin inh 36.0
NC(=O)C1CCN(c2nc(-c3ccccc3[N+](=O)[O-])cs2)CC1	none (no result: HCV inhibitor, HCMV antiviral, Cycloheximide cs, Shiga toxin inh)
CC(/C=N/NC(=O)NC1CCCCC1)=C\c1ccccc1	Pf growth 48h 10µM, Cycloheximide cs 28, Shiga toxin inh 46
CC(=O)c1ccc(NCCC(=O)c2ccccc2)cc1	none
COC(=O)[C@H]1C[C@@H]1[C@H](N)c1ccccc1	none
CCOC(=O)C(=O)N(CC)C1CCS(=O)(=O)C1 (stereo unspecified)	Cycloheximide cs 8.9
O=C(C=NNc1ccccc1)c1ccccc1	none (no result: Pf growth 48h, Pf growth 96h, Cycloheximide cs, Shiga toxin inh)
Nc1cc(=O)[nH]c(SCC(=O)N2N=C(c3ccc4ccccc4c3)CC2c2ccccc2)n1 (stereo unspecified)	Pf growth 48h inconclusive, Pf growth 96h inconclusive, HCV inhibitor inconclusive
COc1ccc(CCNC(=O)C(C)n2nc(C)n3c(cc4occc43)c2=O)cc1OC (stereo unspecified)	Pf growth 96h 13.1µM
COc1ccc(C(CC(=O)N2CCCC(C)C2)c2c(OC)cc(OC)c3c(-c4ccccc4)cc(=O)oc23)cc1 (stereo unspecified)	Pf growth 48h 9.28µM, Pf growth 96h 11.7µM, HCV inhibitor inconclusive, HCMV antiviral -68.4
CC(=O)c1ccc(S(=O)(=O)NC2CC(=O)N(c3ccc(C)c(C)c3)C2)cc1 (stereo unspecified)	none (no result: Cycloheximide cs, Shiga toxin inh)
Cc1ccc(S(=O)(=O)N2CCC(C(=O)OC(C)C(=O)NC3CCCCC3C)CC2)cc1 (stereo unspecified)	Pf growth 96h inconclusive (no result: Cycloheximide cs, Shiga toxin inh)
C=CCn1c(C)csc1=Nc1ccccc1C	Pf growth 96h inconclusive, Cycloheximide cs 30
CCOC(=O)c1ccc(N=c2scc(C)n2CC)cc1	Cycloheximide cs 40, Shiga toxin inh 80
CCN(CC)c1ccc(NC(=O)CSc2nnc3nc(C)cc(C)n23)cc1	Pf growth 48h inconclusive, Pf growth 96h inconclusive, HCMV antiviral -107
CCC(C)C(NC(=O)OC(C)(C)C)C(=O)NC1COC2CC(n3ccc(NC(C)=O)nc3=O)OC12 (stereo unspecified)	none (no result: Pf growth 48h, Pf growth 96h, HCV inhibitor, HCMV antiviral)
Cc1ccc(S(=O)(=O)c2ncccc2N)cc1	none
COc1ccc2c(c1)[C@H]1[C@H](CO2)[C@H](c2ccccc2)[C@]2(C)C(=O)Nc3cc(C)ccc3C(=O)N12	HCV inhibitor inconclusive (no result: Pf growth 48h, Pf growth 96h, Cycloheximide cs, Shiga toxin inh)
COc1ccc(/C=N/NC(=O)c2nc(Cl)c(Cl)c(N)c2Cl)cc1COc1ccc(F)cc1F	HCV inhibitor 11µM
COC(=O)N1C(=O)[C@@](c2ccccc2)(C(C)C)N1C(=O)OC	Cycloheximide cs 20
COc1ccc(Cn2c(O)c(C=Nc3ccc(C)cc3)c3ccccc3c2=O)cc1	none
C[C@@H](C(=O)N1CCN(C(=O)OC(C)(C)C)CC1)n1cc(-c2cn([C@@H](C)C(=O)N3CCN(C(=O)OC(C)(C)C)CC3)nn2)nn1	none (no result: HCV inhibitor, HCMV antiviral)
CC(C)(C)NCC(O)COc1ccccc1C(=O)CCc1ccccc1 (stereo unspecified)	Pf growth 96h inconclusive, HCMV antiviral inconclusive (no result: Pf growth 48h)
COc1ccc(/C=C(/CC(=O)Nc2ccccc2)c2nc3ccccc3s2)cc1	Pf growth 96h inconclusive
